Jurkat NFkB inh – lowers PMA/ionomycin-induced NF-kB signal in Jurkat cells. PMA/ionomycin-induced NF-kB luciferase reporter, luminescence. inhibition, % at 4 µM. 330,000 compounds, 0.53% hits. AID 435003; in the data active = inhibition above about 50%
697 NFkB inh – lowers PMA/ionomycin-induced NF-kB signal in 697 B cells; inhibition, % at 4 µM; AID 435022; 697 B-cell NF-kB luciferase reporter, 16 h; 330,000 compounds, 0.33% hits; in the data active = inhibition above about 35%
Mdm2-MdmX inh – human Mdm2/MdmX binding inhibition | O15151+Q00987 | SaOS-2 split-luciferase Mdm2/MdmX complementation, luminescence | inhibition, % at 8 µM | 330,000 compounds, 3% hits | AID 485346;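 active = inhibition of at least 50% at 8 µM in the primary screen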
Target sequence (O15151 whole entry, looked up): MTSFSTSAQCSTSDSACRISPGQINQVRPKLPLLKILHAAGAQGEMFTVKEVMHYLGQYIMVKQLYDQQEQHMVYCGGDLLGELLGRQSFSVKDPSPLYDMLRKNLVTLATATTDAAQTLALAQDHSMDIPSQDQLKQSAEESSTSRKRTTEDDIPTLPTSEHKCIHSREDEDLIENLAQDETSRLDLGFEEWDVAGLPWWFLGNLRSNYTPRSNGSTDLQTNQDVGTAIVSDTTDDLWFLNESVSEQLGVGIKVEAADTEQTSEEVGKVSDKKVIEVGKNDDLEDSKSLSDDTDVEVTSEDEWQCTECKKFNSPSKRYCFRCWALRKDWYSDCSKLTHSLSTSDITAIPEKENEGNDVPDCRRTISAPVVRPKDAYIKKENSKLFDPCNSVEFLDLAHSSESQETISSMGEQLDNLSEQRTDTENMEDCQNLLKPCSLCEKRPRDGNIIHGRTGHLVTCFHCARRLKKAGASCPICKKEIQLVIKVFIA
Target sequence (Q00987 whole entry, looked up): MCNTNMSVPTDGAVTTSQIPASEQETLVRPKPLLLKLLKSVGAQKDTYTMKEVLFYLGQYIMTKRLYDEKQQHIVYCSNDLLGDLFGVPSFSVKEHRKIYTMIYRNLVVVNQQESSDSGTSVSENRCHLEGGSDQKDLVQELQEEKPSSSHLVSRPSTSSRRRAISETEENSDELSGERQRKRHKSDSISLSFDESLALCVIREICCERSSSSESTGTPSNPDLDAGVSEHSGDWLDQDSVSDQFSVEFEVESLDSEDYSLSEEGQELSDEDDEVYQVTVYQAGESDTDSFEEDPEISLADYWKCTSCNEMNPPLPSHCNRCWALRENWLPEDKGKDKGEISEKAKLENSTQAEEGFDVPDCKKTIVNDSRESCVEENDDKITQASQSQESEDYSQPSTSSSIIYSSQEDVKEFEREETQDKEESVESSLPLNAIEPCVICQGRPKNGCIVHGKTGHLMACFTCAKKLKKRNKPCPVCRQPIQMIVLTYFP
Beta cell apopt – beta cell apoptosis inhibition; INS-1E cytokine-induced death, ATP luminescence, 48 h; percent of positive-control rescue, neutral wells zero; protection from apoptosis, % (concentration not given with the values); 300,000 compounds, 0.8% hits;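 active = Every replicate reaches about 75%, or at least half do and their mean reaches it too, limit read from the data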;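 note: higher means more ATP so stronger rescue from cytokine killing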
Gli-Sufu antag – Gli-Sufu pathway antagonism | 340,000 compounds, 0.74% hits | inhibition, % at 5 µM | Sufu-KO-LIGHT fibroblasts, Gli luciferase reporter luminescence;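 active = inhibition above about 55%, limit read from the data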
CSC inhib – blocks cancer stem cells | cancer stem cell-like cells viability, luminescence | inhibition, % at 7.5 µM | 300,000 compounds, 1.1% hits; in the data active = inhibition above about 75%; tested in HMLE shEcad cells
Jurkat NFkB conf – lowers PMA/ionomycin-induced NF-kB signal in Jurkat cells | AID 435020 | 2,700 compounds, 27% hits | Jurkat NF-kB luciferase, 16 h | shares compounds with Jurkat NFkB inh | inhibition, % at 4 µM;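 active = inhibition reaching about 45% at 4 µM in either replicate, limit read from the data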
697 NFkB conf – lowers PMA/ionomycin-induced NF-kB signal in 697 B cells. shares compounds with 697 NFkB inh. 697 B-cell NF-kB luciferase, 16 h. inhibition, % at 4 µM. 2,000 compounds, 35% hits; in the data active = inhibition mostly above about 28%, no sharp cut-off; inactive = mostly below about 22%
Of the large screens only hits and unclear results are named; the others gave an inactive call (follow-up assays come after a bar, where shown). Compounds with a hit are over-represented: about 4.5% of the library has one in this group of screens.

COc1ccc(Nc2cc(Nc3ccc(OC)cc3)ncn2)cc1	none
O=c1/c(=C\c2ccc(O)cc2)sc2nc(-c3ccccc3)c(-c3ccccc3)n12	none
O=c1[nH]c(CSc2nc(-c3ccccc3)cs2)nc2ccccc12	none
Clc1ccccc1-c1nc(-c2ccc(Br)o2)no1	none | Jurkat NFkB conf inactive | 697 NFkB conf inactive
C=CCNC(=O)c1ccc(-c2nc(-c3ccccc3)cs2)cc1	none | 697 NFkB conf inactive
CN(Cc1ccc(Cl)cc1)C(=O)CCl	none
Cc1ccc(CNC(=O)C(=O)NCC2OCCCN2S(=O)(=O)c2ccc(F)cc2)cc1 (centres undefined)	none
CCCCn1c(N)c(N(CCOC)C(=O)CCCc2cccs2)c(=O)[nH]c1=O	none
Oc1ccccc1Nc1nc(NCc2ccco2)c2ccccc2n1	none (no result: CSC inhib)
Cc1ccc2c(c1)C(=O)N1[C@H]3c4ccccc4OC[C@@H]3[C@H](c3ccccc3)[C@]1(C)C(=O)N2	none
Cc1cnc(NC(=O)COc2ccc3c(c2)CCC3)s1	none | Jurkat NFkB conf inactive
Cc1ccc2nc(NC(=O)c3ccccc3F)sc2c1	none (no result: Beta cell apopt) | Jurkat NFkB conf inactive | 697 NFkB conf inactive
O=C(Oc1c(CN2CCOCC2)cc(Cl)c2cccnc12)c1ccccc1Cl	none
Cc1ccc(NC(=O)COc2ccc(N(C)C(=O)C(C)(C)C)cc2)cc1S(=O)(=O)N1CCCCC1	Jurkat NFkB inh 54, 697 NFkB inh 51, Beta cell apopt 115, Gli-Sufu antag 68 | Jurkat NFkB conf 78 | 697 NFkB conf 77
CCOC(=O)CSc1nc2cc3c(cc2cc1C#N)OCO3	none | Jurkat NFkB conf inactive
O=C(/C=C/Nc1ccccc1)c1ccccc1	none (no result: CSC inhib) | Jurkat NFkB conf inactive | 697 NFkB conf inactive
Cc1cccnc1NC(=S)NC(=O)c1cccs1	none | Jurkat NFkB conf inactive
NC(=S)N=Nc1c(O)n(Cc2ccc(Br)cc2)c2ccccc12	Jurkat NFkB inh 60 | Jurkat NFkB conf inactive
O=C(Nc1ccc(NS(=O)(=O)c2ccccc2)cc1)c1ccccc1Cl	none
Cc1cc(NC(=O)Nc2ccc(OCc3ccccc3)cc2)n(C)n1	none
CCCCCn1c(=O)[nH]c2cc(C(=O)N3CCN(Cc4ccc5c(c4)OCO5)CC3)ccc2c1=O	Jurkat NFkB inh 64, 697 NFkB inh 105, Gli-Sufu antag 57 | Jurkat NFkB conf 77 | 697 NFkB conf 85
CCCCc1ccc(NC(=O)c2cnccn2)cc1	none | Jurkat NFkB conf inactive
COC(=O)Cc1ccc2sc(-c3ccccc3)nc2c1	none | Jurkat NFkB conf inactive
COc1cccc(C(=O)/C=C/Nc2cccc(O)c2)c1	none | Jurkat NFkB conf inactive
O=C(/C=C/Nc1ccccc1)c1ccc(Cl)cc1Cl	none | Jurkat NFkB conf inactive | 697 NFkB conf inactive
O=C(Nc1ccc(-c2nc3cc(Cl)ccc3o2)cc1)C1CCCO1 (centres undefined)	none | Jurkat NFkB conf inactive | 697 NFkB conf inactive
Cc1cc(C(=O)Nc2nncs2)oc1C	none
CCN1CCN(S(=O)(=O)CC2(C)C3CCC2(C)C(=O)C3Br)CC1 (centres undefined)	none
N=c1cc(C2(O)CCCCC2)n2c(nc3ccccc32)s1	none | Jurkat NFkB conf inactive | 697 NFkB conf inactive
O=c1c(-c2ccc(F)cc2)coc2cc(O)ccc12	none | 697 NFkB conf inactive
Cc1ccc(C)c(-c2nc3ccc(N)cc3[nH]2)c1	none
COc1ccc2[nH]cc(CCNC(=O)C3CCCO3)c2c1 (centres undefined)	none
COc1ccc(N/C=C2\CCc3ccccc3C2=O)cc1	none | Jurkat NFkB conf inactive | 697 NFkB conf inactive
COc1ccccc1CCNS(=O)(=O)CCNC(=O)c1ccc2c(c1)OCO2	none (no result: Beta cell apopt)
Fc1ccc(-c2csc(Nc3ccccn3)n2)cc1	none | Jurkat NFkB conf inactive | 697 NFkB conf inactive
CCOC(=O)CN1C(=O)C(CC)Oc2ccccc21 (centres undefined)	none
COc1cc(C(=O)NCC(=O)NCC(c2ccco2)N2CCCCC2)cc(OC)c1OC (centres undefined)	none (no result: CSC inhib)
Cc1cccn2cc(-c3cc4ccccc4oc3=O)nc12	none | Jurkat NFkB conf inactive
Nc1c2c(nc3sc4c(c13)CCCCC4)CCCCC2	none | Jurkat NFkB conf inactive | 697 NFkB conf inactive
COc1ccc(C)cc1NC(=O)C1CCN(S(=O)(=O)c2ccc3c(c2)NC(=O)CO3)CC1	none
Fc1ccc(NC(=S)N2CCCN(c3ccc(C(F)(F)F)cn3)CC2)c(F)c1	Jurkat NFkB inh 65.8, 697 NFkB inh 54.2 | Jurkat NFkB conf inactive | 697 NFkB conf inactive
CC1CCN(C(=O)c2cc3c(ccc4ccccc43)o2)CC1	none | Jurkat NFkB conf inactive
Cc1cccc(/C(N)=N/OC(=O)c2ccc(Cl)cc2Cl)c1	none | Jurkat NFkB conf inactive | 697 NFkB conf inactive
Cc1ccc(COc2ccc(C)nc2[N+](=O)[O-])cc1	none | Jurkat NFkB conf inactive
CCCOc1ccc(C(=O)NCCCn2ccnc2)cc1	none (no result: CSC inhib)
Cc1ccccc1-n1c(SCC(=O)N/N=C/c2c(C)nn(-c3ccccc3)c2C)nc2ccccc2c1=O	none
CC(=O)OC(C)[C@H]1CC[C@H]2[C@@H]3CC[C@H]4C[C@@H](OC(C)=O)CC[C@]4(C)C3=CC[C@]12C (some centres undefined)	none
COC(=O)c1ccc(COc2ccccc2/C=C(\C#N)C(=O)Nc2ccccc2C)cc1	none (no result: CSC inhib)
COc1ccc2nc(NC(=O)Nc3ccccc3)sc2c1	none (no result: Beta cell apopt, CSC inhib) | Jurkat NFkB conf inactive | 697 NFkB conf inactive
Oc1ccccc1-c1cc(-c2ccccc2)no1	none | Jurkat NFkB conf inactive
COc1ccc2c(c1)cc(C(=O)N[C@@H](CCSC)C(=O)N1CCC[C@H]1C(=O)O)n2C	none
O=C(Nc1ccc(NC(=O)c2ccco2)nc1)c1ccco1	none
CC(=O)NN1C(=O)/C(=C2/Sc3ccc(Cl)cc3N2C)SC1=S	none
CN(C)C(=O)c1ccc(NC(=O)c2cc(-c3ccco3)nc3ccccc23)cc1	none
Oc1ccccc1-c1cc(-c2ccccc2Cl)[nH]n1	none | Jurkat NFkB conf inactive
CN(c1ccccc1)S(=O)(=O)c1cccc(NC(=O)c2ccc(Cl)c([N+](=O)[O-])c2)c1	Jurkat NFkB inh 62.9 | Jurkat NFkB conf inactive
CC(C)Nc1ncnc2c1cnn2-c1ccc(Cl)cc1	none (no result: Beta cell apopt) | Jurkat NFkB conf inactive | 697 NFkB conf inactive
COc1ccc(-c2cc(-c3ccccc3)nc(N)n2)c(O)c1	none (no result: Jurkat NFkB inh, 697 NFkB inh, Mdm2-MdmX inh, Beta cell apopt, CSC inhib)
CCN(CC(=O)N1CCCC1)S(=O)(=O)c1cc(C)ccc1OC	none
CCOC(=O)c1sc(NC(=O)c2ccccc2)cc1C	none | Jurkat NFkB conf inactive
CCC(=O)Nc1ccc2nc(C3CC3)n(Cc3ccc(C(C)(C)C)cc3)c(=O)c2c1	none | Jurkat NFkB conf inactive | 697 NFkB conf inactive
CCC1C(c2ccccc2)N(C)C(c2ccccc2)CC1(O)c1ccccc1 (centres undefined)	none
